# From the supplement of paper PMC4723716
# ± gives the uncertainty stated by the source. In all, about 9,900 compounds were measured (“viability index relative to DMSO control”: median about 1, lowest 2% from about 0.85 on). What follows is part of a selection rich in the lowest values, with near analogues and random picks from the rest.
# System: Plasmodium falciparum NF54 stage V gametocytes
# Assay: viability index relative to DMSO control (fraction); higher = less gametocyte killing
# Details: 2.5 µM, incubation time: 72 h
# In short: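 P. falciparum NF54 stage V gametocytes (serum-free medium, 0.75% gametocytemia, 1.25% hematocrit) were exposed to compound at 2.5 µM for 72 hr at 37°C under low oxygen, then stained with MitoTracker Red CMXRos and saponin for one to two hours. Red particles of 20–70 µm2 in one field per well were counted, and the viability index is that count scaled to the plate mean of solvent-only wells.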
# [1] = library set: Broad Institute DOS
SMILES,viability index [1],viability index (library set: Broad Institute Blood Stage)
COc1ccccc1CN1CC[C@@H]2[C@H]1c1cc(C3=CCCCC3)ccc1N[C@@H]2CO,0.8126 ± 0.0046,–
O=C(c1cccc(F)c1)N1CC2(C1)[C@H](c1ccccc1)[C@@H](CO)N2Cc1ccccn1,1.13 ± 0.11,–
O=C(c1cnccn1)N1CC(=O)N2[C@@H](CO)[C@@H](c3ccc(-c4cccc(F)c4)cc3)[C@@H]2C1,1.02 ± 0.058,–
COc1ccc(C#Cc2cccc(-c3nc(C(=O)NCc4ccc5c(c4)OCO5)cc4c3[C@@H](CCO)N(S(=O)C(C)(C)C)C4)c2)cc1OC (some centres undefined),0.9061 ± 0.0023,–
CC(C)(C)S(=O)N1Cc2cc(C(=O)O)nc(-c3cccc(-c4cc5ccccc5o4)c3)c2[C@@H]1CCO (some centres undefined),1.03 ± 0.023,–
OC[C@@H]1[C@H](c2ccc(-c3cccnc3)cc2)[C@@H]2CN(Cc3ccccn3)CCCCN12,1.04 ± 0.06,–
COc1ccc(NC(=O)Nc2cccc3c2O[C@@H](CN(C)Cc2ccc(C(=O)O)cc2)[C@H](C)CN([C@@H](C)CO)C3=O)cc1,0.978 ± 0.065,–
C[C@@H]1C/C=C/C[C@@H](c2cccc(Cl)c2)NC(=O)[C@H](Cc2ccccc2)N(C)C(=O)c2ccccc2O1.C[C@@H]1C/C=C\C[C@@H](c2cccc(Cl)c2)NC(=O)[C@H](Cc2ccccc2)N(C)C(=O)c2ccccc2O1,0.94 ± 0.029,–
Cc1noc(C)c1NC(=O)N(C)C[C@@H]1OCc2cn(nn2)CCCC(=O)N([C@H](C)CO)C[C@@H]1C,1.08 ± 0.1,–
COc1ccc(NC(=O)N(C)C[C@@H]2Oc3c(NC(=O)CCCCCC(=O)Nc4ccccc4N)cccc3C(=O)N([C@H](C)CO)C[C@H]2C)cc1,0.893 ± 0.012,–
C/C=C/c1ccc([C@H]2[C@H]3CNC[C@@H]2N3S(=O)(=O)c2ccccc2C)cc1,1.04 ± 0.027,–
COc1cccc(S(=O)(=O)N2CC[C@H]3[C@H](CO)Nc4ccc(C#Cc5cccnc5)cc4[C@H]32)c1,1.11 ± 0.082,–
CCCN1[C@H](CO)[C@H](c2ccc(C#Cc3ccccc3)cc2)[C@@H]1CNC1CCCC1,0.914 ± 0.021,–
COc1ccc(S(=O)(=O)N(C)C[C@H]2OCCCC[C@@H](C)Oc3ccc(NC(=O)Cc4ccccc4)cc3C(=O)N([C@@H](C)CO)C[C@@H]2C)cc1,1.07 ± 0.17,–
COc1ccc(S(=O)(=O)Nc2ccc3c(c2)C(=O)N([C@H](C)CO)C[C@@H](C)[C@@H](CN(C)S(=O)(=O)c2ccc(Cl)cc2)OCCCC[C@@H](C)O3)cc1,0.533 ± 0.11,–
Cc1noc(C)c1NC(=O)Nc1ccc2c(c1)C(=O)N([C@@H](C)CO)C[C@H](C)[C@H](CN(C)S(=O)(=O)c1cccs1)OCCCC[C@@H](C)O2,1.09 ± 0.045,–
Cc1noc(C)c1NC(=O)N(C)C[C@@H]1OCc2ccccc2-c2c(n(C)c3ccccc23)C(=O)N([C@@H](C)CO)C[C@H]1C,1.02 ± 0.1,–
O=C(CCN1CCCCC1)N[C@H]1CC[C@@H](CCn2cc(-c3cccc(F)c3)nn2)O[C@H]1CO,1.07 ± 0.038,–
O=C(Nc1cc(F)ccc1F)N1CCCCN2[C@H](C1)[C@H](c1ccc(C3=CCCCC3)cc1)[C@@H]2CO,1.04 ± 0.075,–
COc1ccc2c3c([nH]c2c1)[C@@H](CO)N(Cc1ccc(Cl)cc1)C[C@]31CCN(Cc2nccs2)CC1,0.814 ± 0.015,–
C[C@@H]1CN([C@@H](C)CO)C(=O)c2c(c3ccccc3n2C)-c2ccccc2CO[C@@H]1CN(C)Cc1cccc(C(F)(F)F)c1,0.839 ± 0.039,–
C[C@@H]1CN([C@H](C)CO)C(=O)c2ccccc2-c2ccccc2CO[C@H]1CN(C)C(=O)Nc1cccc(Cl)c1Cl,0.863 ± 0.045,–
COc1ccc(S(=O)(=O)N(C)C[C@H]2Oc3c(NC(=O)Nc4cccc5ccccc45)cccc3C(=O)N([C@@H](C)CO)C[C@H]2C)cc1,–,0.767 ± 0.035

SMILES,viability index [1],viability index (library set: Broad Institute Blood Stage)
Cc1ccc(CN2CC(=O)N3[C@H](CO)[C@@H](c4ccc(-c5ccccc5F)cc4)[C@H]3C2)cc1,1.05 ± 0.062,–
COc1ccc(-c2ccc3c(c2)[C@H]2[C@H](CCN2C(=O)c2cccc(F)c2)[C@@H](CO)N3)cc1,0.942 ± 0.075,–
COc1ccc(CNC(=O)C[C@H]2CC[C@H](NC(=O)CN(C)C)[C@@H](CO)O2)cc1,1.1 ± 0.008,–
O=C(C[C@@H]1CC[C@H]2NC[C@@H](O)COC[C@@H]2O1)NC1Cc2ccccc2C1,0.9847 ± 0.0032,–
CN(C)C(=O)c1cccc(-c2ccc3c(c2)[C@@H]2[C@@H](CCN2C(=O)c2cnccn2)[C@@H](CO)N3)c1,1.12 ± 0.032,–
COc1cccc(C#Cc2ccc([C@@H]3[C@H](CO)N4C(=O)CN(C(=O)Cc5cccnc5)C[C@@H]34)cc2)c1,0.904 ± 0.094,–
CCCC#Cc1ccc2c(c1)O[C@H](CN(C)Cc1ccccn1)[C@@H](C)CN([C@@H](C)CO)S2(=O)=O,1.02 ± 0.084,–
CCC(=O)N1CC(=O)N2[C@H](CO)[C@H](c3ccc(C#CCC(C)C)cc3)[C@H]2C1,0.956 ± 0.046,–
C/C=C/c1ccc2c(c1)O[C@H](CN(C)C(=O)Nc1ccc(OC)cc1)[C@H](C)CN([C@H](C)CO)S2(=O)=O,1.056 ± 0.0059,–
COc1cccc(S(=O)(=O)N(C)C[C@@H]2Oc3cc(Br)ccc3S(=O)(=O)N([C@@H](C)CO)C[C@@H]2C)c1,1.07 ± 0.041,–
C[C@@H]1CN([C@@H](C)CO)C(=O)c2cc(NC(=O)Nc3cccc4ccccc34)ccc2O[C@@H](C)CCCCO[C@@H]1CN(C)S(=O)(=O)c1cn(C)cn1,0.949 ± 0.081,–
COc1ccc(NC(=O)N(C)C[C@H]2Oc3c(NC(=O)CCCCCC(=O)Nc4ccccc4N)cccc3C(=O)N([C@@H](C)CO)C[C@H]2C)cc1,0.645 ± 0.046,–
C/C=C/c1ccc([C@@H]2[C@@H]3CN(S(=O)(=O)c4ccccc4F)C[C@H]2N3)cc1,0.904 ± 0.016,–
C[C@H](CO)N1C[C@H](C)[C@@H](CN(C)Cc2ccc3cccnc3c2)OCc2cnnn2CCCC1=O,1.07 ± 0.014,–
C[C@H]1CN([C@@H](C)CO)C(=O)c2ccccc2-c2ccccc2CO[C@H]1CN(C)C(=O)Nc1cccc(Cl)c1Cl,0.9208 ± 0.0078,–
N#C[C@H]1[C@@H](c2ccccc2-c2ccc(F)cc2)[C@@H](CO)N1C(=O)Cc1cccnc1,1.15 ± 0.046,–
COc1ccc(S(=O)(=O)Nc2ccc3c(c2)[C@H]2C[C@H](CC(=O)N(C)C)O[C@@H](CO)[C@H]2O3)cc1,1.11 ± 0.014,–
COC(=O)C[C@@H]1CC[C@@H]2[C@@H](COc3ccc(NC(=O)c4ccc(C(F)(F)F)cc4)cc3C(=O)N2C)O1,1.13 ± 0.065,–
CN(C)CC(=O)N1[C@H](C#N)[C@H](c2ccccc2-c2ccccc2F)[C@@H]1CO,1.1 ± 0.066,–
COc1ccc(S(=O)(=O)N(C)C[C@H]2OCCCC[C@@H](C)Oc3ccc(NC(=O)Cc4ccccc4)cc3C(=O)N([C@@H](C)CO)C[C@H]2C)cc1,0.773 ± 0.061,–
COc1ccc(S(=O)(=O)Nc2ccc3c(c2)C(=O)N([C@H](C)CO)C[C@H](C)[C@@H](CN(C)S(=O)(=O)c2ccc(Cl)cc2)OCCCC[C@H](C)O3)cc1,0.886 ± 0.03,–
C[C@H]1CN([C@@H](C)CO)C(=O)c2cccc(NC(=O)c3cnccn3)c2O[C@H]1CN(C)C(=O)NC1CCCCC1,1.01 ± 0.033,–
COc1ccccc1-c1ccc2c(c1)[C@H]1[C@H](CCN1C(=O)C1CCC1)[C@@H](CO)N2,0.865 ± 0.097,–

SMILES,viability index [1],viability index (library set: Broad Institute Blood Stage)
C/C=C/c1ccc2n(c1=O)C[C@@H]1[C@@H](CO)[C@H](C(=O)NCC)N(Cc3cccc(F)c3)[C@H]21.C/C=C\c1ccc2n(c1=O)C[C@@H]1[C@@H](CO)[C@H](C(=O)NCC)N(Cc3cccc(F)c3)[C@H]21,0.99 ± 0.091,–
COc1ccc2c3c([nH]c2c1)[C@@H](CO)N(C[C@]31CCN(CC1)C(C)=O)C(C)=O,0.9689 ± 0.0023,–
N#C[C@@H]1N[C@H](CO)[C@H]1c1ccc(-c2cccc(F)c2)cc1,1.18 ± 0.088,–
COc1ccc2c3c([C@@H](CO)N(CC4CCOCC4)C[C@]33CN(Cc4nccs4)C3)n(C)c2c1,1.1 ± 0.08,–
O=C(Nc1ccccc1F)N1CCCCN2[C@H](CO)[C@@H](c3ccc(/C=C/c4ccccc4)cc3)[C@@H]2C1,0.961 ± 0.019,–
COc1ccc2c3c([C@H](CO)N(C[C@]33CCN(CC3)C(=O)Nc3cccc(F)c3)C(=O)CN3CCOCC3)n(C)c2c1,0.941 ± 0.018,–
COc1ccc(-c2ccc3c(c2)[C@@H]2[C@@H](CCN2C(=O)c2cccc(F)c2)[C@H](CO)N3)cc1,0.848 ± 0.042,–
O=C(C1CCC1)N1C[C@@H]2N[C@H](C1)[C@@H]2c1ccc(/C=C/c2ccccc2)cc1,0.799 ± 0.019,–
CO[C@@H]1CN(C)C(=O)c2cc(NS(=O)(=O)CC(F)(F)F)ccc2OC[C@H](C)NC[C@@H]1C,1.05 ± 0.059,–
C[C@H]1CN([C@@H](C)CO)C(=O)c2ccccc2-c2ccccc2CO[C@H]1CN(C)Cc1cccc2c1OCCCO2,0.825 ± 0.16,–
COc1ccc2c3c([C@H](CO)N(Cc4ccncc4)C[C@]33CN(C3)C(=O)C3CCCCC3)n(C)c2c1,1.03 ± 0.079,–
COc1ccc2c3c([C@H](CO)N(C[C@]33CCN(CC3)C(=O)c3ccc4OCOc4c3)C(=O)Nc3ccc(F)cc3)n(C)c2c1,0.846 ± 0.055,–
COc1ccc2c3c([C@@H](CO)N(C[C@]33CN(C3)C(=O)Cc3ccncc3)C(=O)Nc3ccc(F)cc3)n(C)c2c1,0.974 ± 0.085,–
COc1cccc(CN2C[C@@]3(C2)CN([C@@H](CO)c2[nH]c4cc(OC)ccc4c32)C(=O)C2CC2)c1,0.956 ± 0.11,–
O=C(Nc1ccc(F)cc1)N1CC(=O)N2[C@H](CO)[C@H](c3ccc(C#Cc4cccnc4)cc3)[C@H]2C1,1.1 ± 0.086,–
COc1ccc(-c2ccc([C@H]3[C@@H]4CN(S(=O)(=O)c5ccccc5C)C[C@H]3N4)cc2)cc1,0.916 ± 0.068,–
O=C(N[C@H]1CC[C@@H](CCn2cc(-c3ccccc3F)nn2)O[C@H]1CO)c1ccc2c(c1)OCO2,1.1 ± 0.06,–
O=C(Nc1ccc(F)cc1)N1CC(=O)N2[C@H](CO)[C@H](c3ccc(C#Cc4cccnc4)cc3)[C@@H]2C1,1.028 ± 0.0039,–
CCN(C[C@H]1N[C@H](CO)[C@@H]1c1ccccc1)C(=O)c1ccncc1,1 ± 0.019,–
C[C@@H]1CN([C@H](C)CO)C(=O)c2cccc(NC(=O)c3nc4ccccc4s3)c2O[C@H]1CN(C)C(=O)Nc1ccc2c(c1)OCO2,0.9047 ± 0.0069,–
C[C@@H]1CN([C@@H](C)CO)C(=O)c2cc(/C=C/c3ccccc3)cnc2O[C@@H]1CN(C)S(=O)(=O)c1ccccc1F,1.02 ± 0.059,–
CNC(=O)C[C@@H]1CC[C@@H]2[C@H](COC[C@@H](O)CN2Cc2ccccc2F)O1,1.08 ± 0.086,–
